# Results as given in PubChem BioAssay AID1159580 (chemical genetic matrix, 2015).
# About 2,000 (36%) of roughly 5,500 compounds were called active. About 18% were inconclusive and are not listed. Some of the results follow. Values without a mark were called inactive. Rule as the data show it: active = normalized growth mostly below about 0.91 (no sharp cut-off); inconclusive = no clear call, values can overlap the other calls; inactive = mostly above about 0.92.
# Experiment: chemical genetic growth profiling, strain panel (AID 1159580);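 also: tested at 20 µM; growth read once vehicle control cultures reached saturation at 30 °C; 1 = growth at the plate median or of vehicle wells; lower values mean less growth of the strain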
# Details: S. cerevisiae deletion strains, growth OD
# [1] = locus YAR019C, strain CDC15, active compounds read low
# [2] = locus YBL105C, strain PKC1, active compounds read low
# [3] = locus YBR135W, strain CKS1, active compounds read low
# [4] = locus YBR136W, strain MEC1, active compounds read low
# [5] = locus YBR160W, strain CDC28, active compounds read low
# [6] = locus YDL017W, strain CDC7, active compounds read low
# [7] = locus YDL028C, strain MPS1, active compounds read low
# [8] = locus YDL101C, strain DUN1, active compounds read low
# [9] = locus YDL108W, strain KIN28, active compounds read low
# [10] = locus YDL132W, strain cdc53, active compounds read low
# [11] = locus YDL214C, strain PRR2, active compounds read low
# [12] = locus YDR052C, strain DBF4, active compounds read low
# [13] = locus YDR054C, strain cdc34, active compounds read low
# [14] = locus YDR226W, strain ADK1, active compounds read low
# [15] = locus YDR477W, strain SNF1, active compounds read low
# [16] = locus YER123W, strain YCK3, active compounds read low
# [17] = locus YER133W, strain GLC7, active compounds read low
# [18] = locus YFL009W, strain cdc4, active compounds read low
# [19] = locus YFL029C, strain CAK1, active compounds read low
# [20] = locus YFR003C, strain YPI1, active compounds read low
# [21] = locus YFR019W, strain FAB1, active compounds read low
# [22] = locus YFR028C, strain CDC14, active compounds read low
# [23] = locus YGR040W, strain KSS1, active compounds read low
# [24] = locus YGR052W, strain FMP48, active compounds read low
# [25] = locus YGR092W, strain DBF2, active compounds read low
# [26] = locus YHR030C, strain SLT2, active compounds read low
# [27] = locus YHR079C, strain IRE1, active compounds read low
# [28] = locus YHR082C, strain KSP1, active compounds read low
# [29] = locus YHR205W, strain SCH9, active compounds read low
# [30] = locus YIL147C, strain SLN1, active compounds read low
# [31] = locus YJL095W, strain BCK1, active compounds read low
# [32] = locus YJL128C, strain PBS2, active compounds read low
# [33] = locus YJL157C, strain FAR1, active compounds read low
# [34] = locus YJR016C, strain ILV3, active compounds read low
# [35] = locus YJR066W, strain TOR1 (second series), active compounds read low
# [36] = locus YJR066W, strain TOR1, active compounds read low
# [37] = locus YKL048C, strain ELM1, active compounds read low
# [38] = locus YKL067W, strain YNK1, active compounds read low
# [39] = locus YKL101W, strain HSL1, active compounds read low
# [40] = locus YKL193C, strain SDS22, active compounds read low
# [41] = locus YKL203C, strain TOR2, active compounds read low
# [42] = locus YLR113W, strain HOG1, active compounds read low
# [43] = locus YLR133W, strain CKI1, active compounds read low
# [44] = locus YLR403W, strain SFP1, active compounds read low
# [45] = locus YML070W, strain DAK1, active compounds read low
# [46] = locus YMR001C, strain CDC5, active compounds read low
# [47] = locus YMR205C, strain PFK2 (second series), active compounds read low
# [48] = locus YMR277W, strain FCP1, active compounds read low
# [49] = locus YNL006W, strain LST8, active compounds read low
# [50] = locus YNL020C, strain ARK1, active compounds read low
# [51] = locus YNL161W, strain CBK1, active compounds read low
# [52] = locus YNL183C, strain NPR1, active compounds read low
# [53] = locus YNL207W, strain RIO2, active compounds read low
# [54] = locus YNL222W, strain SSU72, active compounds read low
# [55] = locus YNL307C, strain MCK1 (second series), active compounds read low
# [56] = locus YOL078W, strain AVO1, active compounds read low
# [57] = locus YOL136C, strain PFK27, active compounds read low
# [58] = locus YOR061W, strain CKA2, active compounds read low
# [59] = locus YOR119C, strain RIO1, active compounds read low
# [60] = locus YOR231W, strain MKK1, active compounds read low
# [61] = locus YOR329C, strain SCD5, active compounds read low
# [62] = locus YPL031C, strain PHO85, active compounds read low
# [63] = locus YPL153C, strain RAD53, active compounds read low
# [64] = locus YPL204W, strain HRR25, active compounds read low
# [65] = locus YPL209C, strain IPL1, active compounds read low
# [66] = locus YPL256C, strain CLN2, active compounds read low
# [67] = locus YPR025C, strain CCL1, active compounds read low
# [68] = locus YPR106W, strain ISR1, active compounds read low
# [69] = locus YPR111W, strain DBF20, active compounds read low
# [70] = strain NNK1, active compounds read low
# [71] = strain TSCII, active compounds read low
compound,measurement,setting,value
Cc1ccc(S(=O)(=O)CCSC2=CC(=O)CC(C)(C)S2)cc1,normalized growth,[1],1.01
same,normalized growth,[2],0.987
same,normalized growth,[3],1
same,normalized growth,[4],1
same,normalized growth,[5],0.998
same,normalized growth,[6],0.998
same,normalized growth,[7],1
same,normalized growth,[8],1
same,normalized growth,[9],1
same,normalized growth,[10],1
same,normalized growth,[11],0.98
same,normalized growth,[12],1
same,normalized growth,[13],0.998
same,normalized growth,[14],0.994
same,normalized growth,[15],0.974
same,normalized growth,[16],0.924
same,normalized growth,[17],0.895
same,normalized growth,[18],0.997
same,normalized growth,[19],1.01
same,normalized growth,[20],0.997
same,normalized growth,[21],0.905
same,normalized growth,[22],0.998
same,normalized growth,[23],0.948
same,normalized growth,[24],0.987
same,normalized growth,[25],1
same,normalized growth,[26],0.987
same,normalized growth,[27],1.06
same,normalized growth,[28],1.08
same,normalized growth,[29],0.988
same,normalized growth,[30],0.997
same,normalized growth,[31],0.948
same,normalized growth,[32],1.02
same,normalized growth,[33],0.973
same,normalized growth,[34],0.999
same,normalized growth,[35],0.892
same,normalized growth,[36],1.04
same,normalized growth,[37],0.985
same,normalized growth,[38],0.987
same,normalized growth,[39],0.995
same,normalized growth,[40],1
same,normalized growth,[41],0.978
same,normalized growth,[42],1.05
same,normalized growth,[43],0.963
same,normalized growth,[44],0.95
same,normalized growth,[45],0.965
same,normalized growth,[46],0.999
same,normalized growth,[47],0.974
same,normalized growth,[48],1
same,normalized growth,[49],0.996
same,normalized growth,[50],0.979
same,normalized growth,[51],1
same,normalized growth,[52],1.02
same,normalized growth,[53],1
same,normalized growth,[54],1
same,normalized growth,[55],0.977
same,normalized growth,[56],0.997
same,normalized growth,[57],0.929
same,normalized growth,[58],0.969
same,normalized growth,[59],0.996
same,normalized growth,[60],0.968
same,normalized growth,[61],1
same,normalized growth,[62],0.961
same,normalized growth,[63],0.959
same,normalized growth,[64],0.912
same,normalized growth,[65],0.998
same,normalized growth,[66],1.09
same,normalized growth,[67],1
same,normalized growth,[68],1.01
same,normalized growth,[69],0.999
same,normalized growth,[70],1.03
same,normalized growth,[71],1
CC(=O)c1sc(SCCS(=O)(=O)c2ccc(C)cc2)c2c1CC(C)(C)CC2=O,normalized growth,[1],0.984
same,normalized growth,[2],1.01
same,normalized growth,[3],0.984
same,normalized growth,[4],0.98
same,normalized growth,[5],0.98
same,normalized growth,[6],0.992
same,normalized growth,[7],0.98
same,normalized growth,[8],0.969
same,normalized growth,[9],0.97
same,normalized growth,[10],0.978
same,normalized growth,[11],0.926
same,normalized growth,[12],0.935
same,normalized growth,[13],1.01
same,normalized growth,[14],0.962
same,normalized growth,[15],0.643 (active)
same,normalized growth,[16],0.914
same,normalized growth,[17],0.267 (active)
same,normalized growth,[18],0.973
same,normalized growth,[19],0.986
same,normalized growth,[20],0.97
same,normalized growth,[21],0.932
same,normalized growth,[22],0.97
same,normalized growth,[23],0.675 (active)
same,normalized growth,[24],0.947
same,normalized growth,[25],0.963
same,normalized growth,[26],0.498 (active)
same,normalized growth,[27],1.08
same,normalized growth,[28],0.987
same,normalized growth,[29],0.958
same,normalized growth,[30],0.979
same,normalized growth,[31],0.589
same,normalized growth,[32],0.982
same,normalized growth,[33],0.943
same,normalized growth,[34],0.985
same,normalized growth,[35],0.82
same,normalized growth,[36],0.995
same,normalized growth,[37],0.859
same,normalized growth,[38],0.936
same,normalized growth,[39],0.926
same,normalized growth,[40],0.98
same,normalized growth,[41],0.635 (active)
same,normalized growth,[42],0.912
same,normalized growth,[43],0.931
same,normalized growth,[44],0.828
same,normalized growth,[45],0.948
same,normalized growth,[46],0.983
same,normalized growth,[47],0.923
same,normalized growth,[48],0.964
same,normalized growth,[49],0.967
same,normalized growth,[50],0.935
same,normalized growth,[51],0.973
same,normalized growth,[52],0.962
same,normalized growth,[53],1
same,normalized growth,[54],0.967
same,normalized growth,[55],0.913
same,normalized growth,[56],0.972
same,normalized growth,[57],0.896
same,normalized growth,[58],0.941
same,normalized growth,[59],0.653 (active)
same,normalized growth,[60],0.94
same,normalized growth,[61],0.979
same,normalized growth,[62],0.818
same,normalized growth,[63],0.622 (active)
same,normalized growth,[64],0.653 (active)
same,normalized growth,[65],0.986
same,normalized growth,[66],0.956
same,normalized growth,[67],0.975
same,normalized growth,[68],0.978
same,normalized growth,[69],0.963
same,normalized growth,[70],0.991
same,normalized growth,[71],0.967
